D1 agonist: human D1 receptor agonism | 360,000 tested, 1% active | P21728 | activation, % at 2 µM | HEK293 T-REx D1 cells, calcium flux, agonist mode | AID 504660; in the data active = activation above about 30%
Target sequence (P21728 whole entry, looked up): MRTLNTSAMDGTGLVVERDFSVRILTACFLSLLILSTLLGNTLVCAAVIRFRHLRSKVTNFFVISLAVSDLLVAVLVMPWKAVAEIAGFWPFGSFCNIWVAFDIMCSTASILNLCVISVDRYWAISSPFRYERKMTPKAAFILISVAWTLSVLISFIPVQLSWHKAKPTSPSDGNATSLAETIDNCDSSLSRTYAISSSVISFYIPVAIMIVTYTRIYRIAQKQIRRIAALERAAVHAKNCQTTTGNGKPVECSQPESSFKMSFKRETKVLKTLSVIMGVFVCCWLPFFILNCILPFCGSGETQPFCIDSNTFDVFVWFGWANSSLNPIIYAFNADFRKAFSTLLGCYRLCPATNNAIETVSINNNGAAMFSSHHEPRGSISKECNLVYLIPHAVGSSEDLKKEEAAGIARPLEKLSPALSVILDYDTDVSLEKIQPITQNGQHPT
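Agonism was scored from calcium flux recorded over 180 s (1 read/s) after pintool compound addition, following a 10-cycle baseline. Cells were inducible force-coupled HEK293 TREx D1, plated overnight at 30 C and loaded with no-wash calcium dye.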
D1 antag: antagonists of human D1 dopamine receptor | P21728 | HEK293 TREx D1 cells, calcium flux, dopamine EC80; active compounds read low | activity change, negative = inhibition, % at 10 µM | 360,000 tested, 3.2% active | AID 504652; in the data active = activity change below about -30%
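Inducible Hek293 Trex D1 cells (tetracycline, overnight, 30 C). Calcium dye 30–90 min RT. Antagonist mode: EC80 dopamine added after 180 s compound read.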
DRD3 agonist: D3 dopamine receptor (human) agonism | D3R DiscoveRx beta-arrestin cells, luminescence, 90 min | max activation, % | 410,000 tested, 0.58% active | AID 652048; in the data active = max activation above about 30%
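Cells at 1500/well, incubated overnight, then treated with pinned compounds (dopamine as control) for 90 min at 37 degrees C. DiscoveRx reagent added for 30 - 60 minutes at room temperature; luminescence read.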
D1 PAM: enhances dopamine response at the human D1 receptor; P21728; HEK293 TREx D1 cells, calcium flux, dopamine EC20 potentiation; potentiation, % at 10 µM; 360,000 tested, 0.036% active; AID 504651; in the data active = potentiation above about 30%
D3 antag: D3 dopamine receptor (human) antagonism | D3R cells, DiscoveRx beta-arrestin luminescence, antagonist mode; active compounds read low | max response, negative = inhibition, % | P35462 | 360,000 tested, 2.5% active; in the data active = max response below about -50%; inconclusive = no clear call, values can overlap the other calls
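Cells expressing the human receptor were seeded at 1500 cells/well, incubated overnight at 37 degrees C in 5% CO2, then exposed to library compounds with dopamine controls for 90 minutes at 37 degrees C before luminescent detection.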
Each line names hits and unclear results; the compound was inactive in the other large screens; ! = not active in a repeat. Rows were chosen to be rich in hits. Some 6% of all compounds tested hit in one or more screens of this group.

COc1cc(CN2CCc3c([nH]c4ccccc34)C2)cc(OC)c1	D3 antag -68
O=c1[nH]c(=S)[nH]c2c1C(c1ccc(F)cc1)OC(CCc1ccccc1)C2 (centres undefined)	none (no result: D1 agonist, D1 antag, D1 PAM)
COc1ccc(OC)c(S(=O)(=O)NCCCN2CCOCC2)c1	none (no result: D1 agonist, D1 antag, D1 PAM)
OCCNCc1cc(Br)ccc1OCc1ccccc1	none
CCOc1ccc2c(c1)c(=O)c(C(=O)c1ccc3c(c1)OCO3)cn2Cc1cccc(F)c1	none (no result: D3 antag)
Cc1cc(C(=O)NC2CCCc3c2cnn3-c2cccc(C)c2C)no1 (centres undefined)	D1 antag -37.8
CN(C)CCCN(C(=O)c1ccc(S(=O)(=O)N2CCCCC2)cc1)c1nc2cc3c(cc2s1)OCO3	D1 agonist 33.4, D3 antag inconclusive
COc1cccc(/C=c2\s/c(=C/C(=O)c3ccc(C)cc3)[nH]c2=O)c1OC	none
CC1=C(C(=O)N(C(C)C)C(C)C)CC(CC(=O)NCc2cccc3ccccc23)C(=O)N1Cc1ccc(C(C)(C)C)cc1 (centres undefined)	none (no result: D1 agonist, D1 antag, D1 PAM)
O=C(CN1C(=O)c2cccc([N+](=O)[O-])c2C1=O)N1CCc2ccccc2C1	none (no result: D1 agonist, D1 antag, D1 PAM)
CCOC(=O)[C@H]1[C@H]2COc3ccc(Cl)cc3[C@@H]2N2C(=O)CN(Cc3ccc(Cl)cc3)C(=O)[C@@]12C	none (no result: D1 antag)
O=C(Nc1cccc(F)c1)C1CCN(S(=O)(=O)c2cccc3nsnc23)CC1	none (no result: D3 antag)
CCN(C(=O)c1cc(S(=O)(=O)N2CCc3ccccc32)cn1C)c1ccccc1	none
COc1ccc(NC(=O)NCCCN2CCC(Cc3ccccc3)CC2)cc1	D3 antag inconclusive
O=C(NCCCc1nc2ccccc2n1Cc1ccccc1Cl)C1CCCCC1	none (no result: D3 antag)
CCN(Cc1ccccc1)S(=O)(=O)c1ccc(C(=O)N(CCCN(C)C)c2nc3ccc(F)cc3s2)cc1	none
COc1ccc2c(c1)nc(SCC(=O)c1cccs1)n2C	D1 antag -35.8
O=C(c1ccc(F)cc1)N1CCC(c2ccccc2)C1 (centres undefined)	D3 antag -65
CC(C)(C)OC(=O)N1CCC(c2c(C(=O)NCc3ccc4c(c3)OCO4)cnn2-c2ccccc2Cl)CC1	none (no result: D3 antag)
COP(=O)(OC)c1nc(-c2ccc([N+](=O)[O-])cc2)oc1N1CCCCC1	D1 agonist 49.2
COc1ccc(C)cc1S(=O)(=O)NCC(c1ccc2c(c1)OCO2)N1CCN(C)CC1 (centres undefined)	none
CCCC(=O)Nc1nc2ccc3nc(C)sc3c2s1	none
O=C(CN1CCN(S(=O)(=O)c2ccccc2[N+](=O)[O-])CC1)Nc1ccc(N2CCOCC2)cc1	D1 antag -46
Cc1c(CNC2CCC(C)CC2)c(C(=O)O)c(C)n1Cc1ccc(Cl)cc1 (centres undefined)	none (no result: D3 antag)
COc1cc(OC)c(C(=O)C=Cc2ccc(OC)c(OC)c2)c(OC)c1	D3 antag inconclusive (no result: D1 agonist, D1 antag, D1 PAM)
Cc1c(C(=O)Nc2cccc(C(F)(F)F)c2)sc2nc3n(c(=O)c12)CCCC3	D1 agonist 36 (no result: D3 antag)
CN(C)/C=C(\C#N)C(=O)c1cccc(Oc2ccc(Br)cc2)c1	none
Cc1ccc(NC(=O)C2CCN(C(=O)OC(C)(C)C)CC2)cc1S(=O)(=O)N1CCCCC1	D1 antag -38
O=C(Nc1ccc2c(c1)OCCO2)c1ccc(NC(=O)C2CCCO2)cc1 (centres undefined)	D1 antag -49
O=C(CSc1nnc(-c2ccccc2F)n1C1CC1)NC(=O)c1cccc([N+](=O)[O-])c1	D3 antag -56.6
CCCCCc1cc(=O)oc2c(C(CCN3CCCCC3)c3ccc(OC)cc3)c(OC)cc(OC)c12 (centres undefined)	D3 antag inconclusive
CCOc1ccc(Cl)cc1-c1cc(C(=O)NCCOC)[nH]n1	none (no result: D1 agonist, D1 antag, D1 PAM)
COc1ccc(NC(=O)COC(=O)CC2CC3CCC2C3)c([N+](=O)[O-])c1 (centres undefined)	D1 antag -97
CC(=O)Nc1ccc(C(=O)OCC(=O)NCc2cccs2)cc1	none (no result: D1 PAM)
CCN(CC)N=Nc1ccc(S(=O)(=O)Nc2nc(C)cc(C)n2)cc1	none
O=C(N/N=C/c1cccc2nccnc12)c1ccncc1	none
CC1Cc2cc(S(=O)(=O)CCC(=O)N3CCN(c4ccccc4)CC3)ccc2N1C(=O)C1CC1 (centres undefined)	D1 antag -31.3
CC(C)c1nn2c(=O)cc(COC(=O)c3ccccc3NC(=O)c3cccs3)nc2s1	none (no result: D3 antag)
CCCCNC(=O)CO/N=C(\C)c1cc2ccccc2o1	none
COc1ccc(NC(=O)c2nc(S(=O)(=O)Cc3ccc(C)cc3)ncc2Cl)cc1	D1 antag -37.9 (no result: D3 antag)
CCCCNC(=O)C(NC(=O)c1cccc(C(F)(F)F)c1)C(=O)c1ccccc1 (centres undefined)	none (no result: D1 agonist, D1 antag, D1 PAM)
CCOc1ccc(C(=O)NC(Cc2ccccc2)C(=O)OC)cc1 (centres undefined)	D1 antag -31.7
COC(=O)COc1ccc2c(c1)O/C(=C\c1ccco1)C2=O	none
O=C(CSc1nnc(CNc2cccc(Cl)c2)o1)OC1CCCCC1	none
COc1ccc(CNC2CCSc3ccccc32)cc1OC (centres undefined)	D1 antag -32.1
O=C(NCc1ccc2c(c1)OCO2)c1ccc(Br)cc1	DRD3 agonist 47.0
O=C(Nc1c(-c2ccc3c(c2)OCO3)[nH][nH]c1=O)c1ccc2c(c1)OCO2	D3 antag -78 (no result: D1 agonist, D1 antag, D1 PAM)
CC(Oc1ccc(C(=O)c2ccccc2)cc1)C(=O)Nc1ccc(S(N)(=O)=O)cc1 (centres undefined)	D1 agonist 37.9
c1ccc2c(c1)OCC(CNCC1COc3ccccc3O1)O2 (centres undefined)	D3 antag -80.6
COc1ccccc1C1CC(c2ccccc2)=NN1S(=O)(=O)c1ccccc1 (centres undefined)	D1 antag -34
CN(C)c1ccc(CNC(=O)c2cc(S(=O)(=O)N3CCCC3)cn2C)cc1	none
O=C(CCN1C(=O)COc2ccccc21)NCCN1CCN(c2ccccc2F)CC1	D3 antag -64.1
Cc1ccc2c(c1)cc1c(=O)n(CC(=O)N3CCCC3)nc(C)n12	none
Cc1ccccc1NC(=S)NC(=O)c1cc(-c2ccccc2)nc2ccccc12	none
COC(=O)[C@H](C(C)C)N(Cc1ccccc1)S(=O)(=O)CCN1CCCC1	D3 antag -59 (no result: D1 agonist, D1 antag, D1 PAM)
O=C(CCc1nnc2ccc(N3CCCC3)nn12)Nc1ccc(F)c(F)c1	none
CCOc1ccc2nc(Cl)c(C3CC(c4ccc(C)cc4)=NN3C(=O)CCC(=O)O)cc2c1 (centres undefined)	none (no result: D3 antag)

Screens (PubChem)
